Reference: PubChem BioAssay AID1259343 (VanderVen Lab, College of Veterinary Medicine, Cornell …, 2017)
The campaign covered roughly 6,200 compounds. About 2,900 (47%) were called active. The set was probably picked from earlier hits. This is one part of the list. A number with no mark means an inactive call. Rule as the data show it: active = inhibition above about 50%; inactive = the rest.

Assay: Mycobacterium tuberculosis growth inhibition, primary screen (AID 1259343)
Details: inhibition: at 10 µM, hits give high values; outcome: 10 uM

SMILES	inhibition
CC(C(O)c1ccccc1)N(C)C(=O)c1ccccc1 (stereo not given)	1.34%
COc1ccc(-c2nnn(CC(=O)Nc3ccc(C)c(F)c3)n2)cc1OC	86.6% (active)
CN(Cc1nc(-c2cccs2)no1)CC1Cc2ccccc2O1 (stereo not given)	inactive
COCc1cc(C)nc(N/N=C\c2ccccc2[N+](=O)[O-])c1C#N	-18.7%
CCc1c(C)nc(-n2nc(C)cc2NC(=O)Cc2ccc([N+](=O)[O-])cc2)[nH]c1=O	78.5% (active)
CCOc1ccc(OCCCOc2ccc(Cl)c(C)c2)cc1	44.9%
Cc1nnsc1C(=O)Nc1ccc(C(=O)OC2CCCC2)cc1	-6.8%
O=C(Nc1ccc(Cl)c(Cl)c1)N(Cc1ccc(O)cc1)C1CC1	27.8%
Nc1c(S(=O)(=O)c2ccccc2)c2nc3ccccc3nc2n1-c1cccc(S(N)(=O)=O)c1	19.5%
O=C(CC(Nc1ccc2ccccc2c1)c1ccncc1)c1ccccc1 (stereo not given)	88.8% (active)
O=C(OCc1cc2c(cc1Br)OCO2)c1cccc(O)c1	-12.8%
O=c1[nH]nc(SCc2cc(Cl)ccc2Cl)c(=O)[nH]1	54.7% (active)
COc1ccc(OCCSc2nnnn2C2CCCCC2)cc1	-35.2%
CC(NC(=O)Nc1cccnc1N1CCCC1)c1ccn(C)c1 (stereo not given)	-18.1%
CN(Cc1nc2ccccc2c(=O)[nH]1)C(=O)c1cccc(Cl)c1Cl	44.4%
COc1cccc(C=NNC(=O)c2cc(-c3ccc(Cl)s3)[nH]n2)c1	68% (active)
CS(=O)(=O)c1nc(-c2ccccc2)cc(C(F)(F)F)n1	99.7% (active)
NC(Cc1ccccc1)c1csc(Nc2ccc(C(F)(F)F)cn2)n1 (stereo not given)	86.1% (active)
CC(=NNC(=O)NC1CCCCC1)c1ccco1	-56.6%
N#Cc1ccc(CNc2cccc(Br)c2)c(F)c1	-12.4%
C#CCCCCCCCCCCCC(O)CC(O)COC(C)=O (stereo not given)	93.3% (active)
O=C1NC(=S)NC(=O)C1=Cc1ccc(OCc2ccc(Cl)cc2)cc1	97.1% (active)

SMILES	inhibition
NC(Cc1ccc(C(F)(F)F)cc1)c1csc(Nc2nccc(C(F)(F)F)n2)n1 (stereo not given)	94.8% (active)
CCCCNC(=O)NCC12CC3CC(CC(C3)C1)C2	74.1% (active)
O=[N+]([O-])c1ccc(Cl)cc1NN=C1C2CC3CC1CC(O)(C3)C2	47.3%
COC1CCN(c2ccc(-c3nc(CCCc4ccccc4)no3)cn2)CC1	51.1% (active)
O=C(c1cc(F)cc(F)c1)N1CCOC(COc2cccc(C(F)(F)F)c2)C1 (stereo not given)	84.5% (active)
CCN(CC)[P+](N(C)Cc1ccco1)(N(CC)CC)N(CC)CC	30.8%
CCOC(=O)c1c(NC(=O)CCl)sc(C(=O)OC)c1CC(=O)OC	-17.1%
CCc1c(C)nc(-n2nc(C)cc2NC(=O)c2ccco2)[nH]c1=O	100% (active)
O=C(c1cnn2ccccc12)N1CCCC(CCc2cccc(C(F)(F)F)c2)C1 (stereo not given)	93.1% (active)
CN(c1ccccc1)S(=O)(=O)c1cccc(NC(=O)C2CC2)c1	95% (active)
Cc1ccc(C)c(N=Nc2c(C)[nH]c3ccccc23)c1	81.8% (active)
Cc1cccc(C)c1NC(=O)C[N+](C)(C)C	65.2% (active)
Cc1cc(NC(=O)CSc2ccc(-c3ccc(C)c(C)c3)nn2)no1	33.5%
Cc1ccc(-c2noc(COc3ccc(C(C)C)cc3)n2)cc1	95.7% (active)
O=C(NCC1Cc2ccccc2O1)c1ccc(Cl)s1 (stereo not given)	53.1% (active)
O=C(OCc1cc(-c2ccc(F)cc2F)on1)C1CC1	38.6%
CCc1ccc(NC(=O)CNc2ccc(F)c(F)c2F)cc1	96.5% (active)
CN(Cc1ccsc1)C(=O)c1cccc2c(=O)c3ccccc3[nH]c12	43.6%
Brc1ccc(-c2ccc(CN3CCNCC3)s2)cc1	73.8% (active)
CN(Cc1ccccc1O)C(=O)C1CCN(c2ccc(Cl)cn2)CC1	35.1%
COC(=O)c1cc(-c2cc3ccccc3o2)on1	99.1% (active)
CCc1c(C)nc(-n2nc(C)cc2NC(=O)c2ccc(C(F)(F)F)cc2)[nH]c1=O	101% (active)

SMILES	inhibition
Cc1ccc(C)c2sc(OC3CCN(S(=O)(=O)c4cccnc4)CC3)nc12	31.8%
CNC(=O)C(C#N)C(=O)CCc1cccc(OC2CCCC2)c1 (stereo not given)	54.1% (active)
CC(C(N)=O)N1CCC(c2nc3cc(Cl)ccc3s2)CC1 (stereo not given)	38%
N#Cc1ccc(CN2CC=C(c3ccc(O)cc3)CC2)c(F)c1	-43%
CC(C)=CCC1=C(O)c2ccccc2C(=O)C1=O	101% (active)
O=C(Cn1ncc(Cl)c(Cl)c1=O)c1cc(F)ccc1F	-50.8%
COc1ccc(F)cc1CN1CCN(c2ncnc3sc4c(c23)CCCC4)CC1	60% (active)
FC(F)(F)c1ccccc1CCNc1nncc(-c2ccccc2)n1	-20%
Cc1cccc(C)c1-c1ccc(-c2nn[nH]n2)cc1	70.6% (active)
CCC(O)c1ccc(OCCCC(C)(C)C#N)cc1 (stereo not given)	90.6% (active)
O=C(NCc1cccs1)c1cc(Br)ccc1F	83.2% (active)
Cc1cc(NC(=O)Cc2cc(-c3ccc4c(c3)CC(C)O4)on2)no1 (stereo not given)	34.1%
O=C(Cc1cc(-c2ccc(F)cc2)on1)NCCC1=CCCCC1	36.7%
CC(C)(CNC(=O)Nc1nc2c(s1)CCCC2)c1cccs1	1.49%
NC(=S)Nc1ccc(Cl)cc1	7.09%
O=C(O)c1cc(-c2cccc(F)c2)n2nc(-c3ccccc3)cc2n1	34.3%
CC1(C)OCC(CN2C(=O)c3ccccc3NC2c2c[nH]c3cnc(OCc4ccccc4)cc23)O1 (stereo not given)	32.8%
Cc1c(/C=C/c2ccc(Br)cc2F)n[nH]c(=O)c1C#N	67% (active)
CCOC(=O)CSc1ncnc2c1nnn2Cc1ccc(Cl)cc1	-17.6%
Cc1ccc(-c2noc(CSc3ncccn3)n2)cc1	42.6%
Nc1c([N+](=O)[O-])ccc2c1=[N+]([O-])C1(CCCCC1)[N+]=2[O-]	101% (active)
